From PubChem
In the library only some 21% were active in any assay of this set; here they are far more common.
ClpP mod = qHTS Assay for Activators of ClpP; purified B. subtilis ClpP, FRET peptide cleavage, 20 min; Potency, µM (series often up to 57.5 µM); 1.9% of 340,000 active; active means well fitted falling curve with a large enough effect; inconclusive means small, poorly fitted or top-dose-only effect; inactive means no such curve, though single readings can be large or run the other way; further: the source files actives as falling curves though it sought activators and does not explain the sign; nearly all actives have a fitted effect of over 65% in size
Target sequence (P80244 whole entry, looked up): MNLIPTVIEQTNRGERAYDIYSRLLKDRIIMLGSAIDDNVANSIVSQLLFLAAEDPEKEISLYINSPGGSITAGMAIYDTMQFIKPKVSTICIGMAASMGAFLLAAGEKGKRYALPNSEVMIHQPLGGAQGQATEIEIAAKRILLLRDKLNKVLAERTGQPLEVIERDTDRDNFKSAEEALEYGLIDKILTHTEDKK
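FRET quenching reversal measured ClpP activation: 10 microg/mL B. subtilis ClpP at pH 8 with the FRET-FV decapeptide, read at 430 nm after 320 nm excitation. The 20-min minus 0-min signal was scaled between DMSO/no-enzyme wells and ADEP (5.8 microM final).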
TDP1 cell noCPT = qHTS for Inhibitors of human tyrosyl-DNA phosphodiesterase 1 (TDP1): qHTS in cells in absence of CPT; DT40 Tdp1-/- hTDP1 cells, no CPT, ATP luminescence, 48 h; Potency, µM (series often up to 46.2 µM), usual class: inhibitors; 15% of 420,000 active; AID 686978, 2013; further: nearly all actives have a fitted effect of over 55% in size
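Chicken DT40 Tdp1-/- cells complemented with human TDP1, screened without camptothecin (DMSO vehicle only), 400 cells/well. Compounds pin-transferred, cells incubated at 37 °C for at least 48 hr. Growth read as ATP-dependent luminescence (CellTiter-Glo, 30 min at RT).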
TDP1 cell CPT = DT40-hTDP1 cell growth loss with CPT. chicken DT40 Tdp1-/-;hTDP1 cells + 20 nM CPT, ATP luminescence, 48 h. Potency, µM (top dose mostly 46.2 µM), actives largely listed as inhibitors. 12% of 420,000 active. AID 686979; further: nearly all actives have a fitted effect of over 55% in size
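Cell growth measured by CellTiter-Glo luminescence after a minimum 48 h, 37 C compound exposure with 20 nM CPT in Tdp1-knockout DT40 cells stably expressing hTDP1, seeded 400/well; qHTS titration format.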
DRD3 agonist = agonists of human D3 dopamine receptor | D3R DiscoveRx beta-arrestin cells, luminescence, 90 min | 0.58% of 410,000 active | max activation, % | AID 652048; in the data active means max activation above about 30%
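Cells at 1500/well, incubated overnight, then treated with pinned compounds (dopamine as control) for 90 min at 37 degrees C. DiscoveRx reagent added for 30 - 60 minutes at room temperature; luminescence read.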
D3 antag = D3 dopamine receptor (human) antagonism. D3R cells, DiscoveRx beta-arrestin luminescence, antagonist mode; active compounds read low. max response, negative = inhibition, %. 2.5% of 360,000 active. AID 652054. P35462; in the data active means max response below about -50%; inconclusive means no clear call, values can overlap the other calls
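Cells plated overnight at 1500 cells/well, then exposed to library compounds with dopamine controls for 90 minutes at 37 degrees C. DiscoveRx reagent added for 30–60 minutes at room temperature; luminescence read, quantitative HTS format.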
IL1B secr inh = inflammasome signaling inhibition, IL-1 beta readout; THP-1 LPS/ATP IL-1B secretion, AlphaLISA, 16 h; active compounds read low; activity change, % at 57.5 µM; 4.7% of 360,000 active; AID 743279; in the data active means activity change below about -50%; inconclusive means mostly about -30% to -49%
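THP-1 cells pretreated 1 hr with compounds (up to 57.5 uM final), then stimulated with LPS (250 ng/mL final) plus ATP (1.25 mM final); secreted IL-1B measured by AlphaLISA after 16 hr, decreased signal indicating inhibition.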
Of the large screens only hits and unclear results are named; the others gave an inactive call. Unless noted, the call rests on the fitted dose curve; in most records, active means well fitted inhibition curve with a large enough effect; inconclusive means small, poorly fitted or top-dose-only effect; inactive means flat fitted curve, though single readings scatter.

O=C(/C=C1\C(=O)Nc2ccccc21)/C=C1\C(=O)Nc2ccccc21	TDP1 cell noCPT 1.8µM, TDP1 cell CPT 1.5µM, D3 antag inconclusive
O=C1Nc2ccccc2/C1=C\C(=O)c1ccccc1	TDP1 cell noCPT 2.1µM, TDP1 cell CPT 2.9µM
CCOC(=O)c1ccc(N=c2sc(C(=O)OC)cc(=O)n2C2CC2)cc1	none
O=C(c1ccccc1)N(Cc1nc2ccccc2c(=O)[nH]1)C1CCCC1	none (no result: ClpP mod)
O=C(CS(=O)(=O)c1cccc2nsnc12)NCc1ccccc1Cl	TDP1 cell noCPT inconclusive (no result: D3 antag, IL1B secr inh)
Cc1cccc(CCNC(=O)c2sc3nc4n(c(=O)c3c2C)CCCC4)c1	TDP1 cell noCPT inconclusive, TDP1 cell CPT 18µM (no result: D3 antag, IL1B secr inh)
COc1cc([N+](=O)[O-])cc(/C=N/NC(=O)c2cc(-c3ccccc3)nc3ccccc23)c1O	TDP1 cell noCPT 23µM, TDP1 cell CPT 21µM
Cc1cccc(C(=O)NC(=S)Nc2ccc(S(=O)(=O)N3CCCCC3)cc2)c1	TDP1 cell noCPT 14.6µM, TDP1 cell CPT 18.4µM
COc1ccc(CCNC(=O)COc2ccc(-c3ccc(C#N)cc3)cc2)cc1	ClpP mod inconclusive, TDP1 cell noCPT inconclusive
CSc1ccc(/C=N/NC(=O)c2ccc(O)cc2)cc1	TDP1 cell noCPT inconclusive, TDP1 cell CPT 26µM
O=C1NC[C@H](CCCCN2CCN(CCc3ccccc3)C(=O)C2=O)N(Cc2ccccc2)C1=O	none
Cc1cc(=O)[nH]c2nc(N)ccc12	none (no result: DRD3 agonist, D3 antag, IL1B secr inh)
COC(=O)c1cc2c(cc1NC(=O)c1cnn(-c3ccccc3)c1-n1cccc1)OCO2	none (no result: D3 antag, IL1B secr inh)
COc1ccc(NC(=O)CN(c2cc(C)cc(C)c2)S(=O)(=O)c2c(C)noc2C)cc1OC	TDP1 cell noCPT inconclusive, TDP1 cell CPT inconclusive
CN(C)c1ccc(/C=C/C=C2/SC(=S)N(c3ccccc3)C2=O)cc1	TDP1 cell noCPT 8.2µM, TDP1 cell CPT 18µM, D3 antag -67, IL1B secr inh inconclusive
COc1ccc(CCN(C)Cc2nc(-c3cnccn3)no2)cc1OC	none
CCCCCCCCN1C(=O)[C@H](CC(=O)NCc2ccccc2)C[C@@]2(C(=O)OCC)CCC=C12	TDP1 cell noCPT inconclusive, TDP1 cell CPT inconclusive, IL1B secr inh inconclusive
COc1cccc(Oc2nc(C)nc3c2oc2ccccc23)c1	TDP1 cell noCPT inconclusive (no result: D3 antag, IL1B secr inh)
O=C(NN=C1CCCC1)c1cc(-c2ccc(F)cc2)nc2ccccc12	TDP1 cell noCPT inconclusive (no result: ClpP mod)
CCOC(=O)C1(Cc2cccc(OC)c2)CCCN(C(=O)c2ccccc2C)C1 (stereo unspecified)	TDP1 cell noCPT 16.4µM, TDP1 cell CPT inconclusive (no result: ClpP mod)
Cc1nn(CCC(=O)NC(C)C)c(=O)c2nn(-c3ccccc3)c(C)c12	none (no result: D3 antag, IL1B secr inh)
CC(C)(C)c1ccc(C(=O)NC(=O)COC(=O)CCS(=O)(=O)c2ccccc2)cc1	D3 antag inconclusive
O=C(N/N=C/C(Br)=C/c1ccccc1)c1ccncc1	TDP1 cell noCPT 1.6µM, TDP1 cell CPT 1.6µM, IL1B secr inh -84
Cc1cc(C)n(-c2nc3ccccc3c(=O)n2OCC(=O)Nc2c(C)cccc2C)n1	TDP1 cell noCPT 18µM, TDP1 cell CPT inconclusive
O=C(CCN1CCCCC1)N1CCc2c([nH]c3ccccc23)C1c1cccnc1 (stereo unspecified)	IL1B secr inh inconclusive
CC1CCN(c2nc3c(S(=O)(=O)c4ccccc4)nnn3c3ccsc23)CC1	none (no result: D3 antag, IL1B secr inh)
CC#Cc1cc2c(cc1O)CCC1C2CCC2(C)C(O)CCC12 (stereo unspecified)	TDP1 cell noCPT 2.3µM, TDP1 cell CPT 2.9µM
C#CCOc1ccc(C2C3=C(COC3=O)Nc3cc4c(cc32)OCO4)cc1OC (stereo unspecified)	TDP1 cell noCPT 1µM, TDP1 cell CPT 0.82µM (no result: ClpP mod)
